Measured values from PubChem BioAssay AID651785 (The Scripps Research Institute Molecular Screening Center, 2012).
Among all 2,400 compounds or so, about 950 (40%) were called active. Cut-off read from the data, not from the text of the source: active = inhibition above about 49%; inactive = the rest. A selection follows.

molecular target: Trace amine-associated receptor 1 (Homo sapiens) (UniProt Q96RJ0); experiment: TAAR1 receptor blockers, repeat testing – cell-based, fluorescence, confirmation (AID 651785); conditions: TAAR1-expressing cells, fluorescence antagonist read-out; at 3 µM; stronger effect = higher value;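 note: CHO-Ga16 host cells challenged with agonist PEA near its EC80; 0% = agonist at EC80 plus vehicle and 100% = vehicle with no agonist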
Sequence (Q96RJ0 whole entry, looked up, the tested form may be a part): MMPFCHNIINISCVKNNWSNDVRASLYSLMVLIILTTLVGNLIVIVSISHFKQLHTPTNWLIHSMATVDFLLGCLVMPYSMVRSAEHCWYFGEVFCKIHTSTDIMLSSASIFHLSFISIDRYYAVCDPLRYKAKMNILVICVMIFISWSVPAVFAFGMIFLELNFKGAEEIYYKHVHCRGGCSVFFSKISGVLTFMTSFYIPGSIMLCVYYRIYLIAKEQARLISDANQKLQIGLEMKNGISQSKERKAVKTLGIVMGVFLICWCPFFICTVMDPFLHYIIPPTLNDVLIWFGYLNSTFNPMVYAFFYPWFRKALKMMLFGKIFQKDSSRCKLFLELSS

| Compound | inhibition |
| --- | --- |
| NNC(=O)CNC(c1ccccc1)c1cc(Cl)ccc1NC(=O)c1ccccc1 (stereo not drawn) | 34.3% (inactive) |
| Cn1c2ccccc2c(=O)c2c(=O)n(Cc3ccco3)c(COc3ccccc3)nc21 | 51% (active) |
| O=C(NCc1ccc2c(c1)OCO2)c1c(-c2ccsc2)sc2ccccc12 | 26.4% (inactive) |
| CSCCC(NC(=O)COc1ccccc1)C(=O)OCC(=O)c1cc2ccccc2o1 (stereo not drawn) | 33.3% (inactive) |
| C=CCC[C@H](Cc1ccc(F)cc1)C(=O)OC[C@H](C)NC(=O)[C@H](CC=C)CC(=O)N(CCO)Cc1ccccc1 | 54% (active) |
| CC(=O)N1CCN(C(=O)c2cc(-c3ccc(Cl)s3)nc3ccccc23)CC1 | 38.7% (inactive) |
| Cc1ccccc1OCC(=O)Nc1ccc(N2CCN(C(=O)C(C)C)CC2)c(Cl)c1 | 55.3% (active) |
| COc1ccc2[nH]c(=O)c(CN(Cc3cccnc3)S(=O)(=O)c3ccccc3F)cc2c1 | 55% (active) |
| COc1ccc(-c2cc(C(=O)N(C)Cc3ccc(OC)c(OC)c3OC)c3ccccc3n2)cc1OC | 56.9% (active) |
| COc1ccc(CCNC(=O)C(=O)NCC2OCCN2S(=O)(=O)c2ccc(OC)c(C)c2)cc1 (stereo not drawn) | 26.8% (inactive) |
| Cc1cc(C(C)(C)C)oc1C(=O)N(CC(=O)NC1CCCC1)Cc1ccc(Cl)cc1 | 43.7% (inactive) |
| O=C(COC(=O)c1ccccc1SCC(=O)N1CCCC1)Nc1ccccc1OC(F)F | 52.2% (active) |
| Cc1ccc(C)c(N2CCN(C(=O)CCCCCn3c(=S)[nH]c4ccc(N5CCOCC5)cc4c3=O)CC2)c1 | 54.2% (active) |
| Oc1ccccc1N1CCN(c2ncnc3sc(-c4ccccc4)cc23)CC1 | 47.6% (inactive) |
| CCN1CCc2c(C#N)c(NCc3ccccc3)nc(NCCO)c2C1 | 0.04% (inactive) |
| O=C(N/N=C/c1ccc(OC(=O)c2ccccc2Cl)cc1)c1ccc(O)cc1 | 57% (active) |
| Cc1ccc(SCc2c(C(=O)N/N=C/c3cccnc3)nnn2-c2nonc2N)cc1 | 59.3% (active) |
| N#Cc1cccc(NC(=O)COC(=O)c2ccccc2C(=O)c2ccc(Cl)c([N+](=O)[O-])c2)c1 | 52.5% (active) |
| COc1ccc(NC(=O)C2CCCN(S(=O)(=O)c3cccc4cccnc34)C2)cc1OC (stereo not drawn) | 45.3% (inactive) |
| O=C(Nc1ccc(-c2nnc(-c3ccccc3)o2)cc1)c1ccc(Br)o1 | 21.3% (inactive) |
| COc1ccc(CCNC(=O)c2ccc(CS(=O)(=O)c3ccc(Br)cc3)o2)cc1OC | 52.1% (active) |

| Compound | inhibition |
| --- | --- |
| COC(=O)[C@@]1(Sc2ccc(C)cc2)CC(=O)N(c2cccc(SC)c2)[C@@H]1c1ccccc1 | 47.3% (inactive) |
| Cc1cccc(C)c1NC(=O)CNC(=O)C1CCCC1 | 2.87% (inactive) |
| C[C@H](NC(=O)c1nc[nH]c1C(=O)NCC(=O)OC(C)(C)C)C(=O)OCc1ccccc1 | 46.1% (inactive) |
| O=C1c2ccccc2C(=O)N1CCC#Cc1ccc2cc(C3(O)CCCCC3)oc(=O)c2c1 | 69.5% (active) |
| CC(=O)n1cc([C@H]2C=C(C(=O)N3CCOCC3)O[C@@H](OCc3ccc(CO)cc3)C2)c2ccccc21 | 40.4% (inactive) |
| CSC(=S)N/N=C/c1c[nH]c2ccccc12 | 65.5% (active) |
| COc1ccc(S(=O)(=O)N2CCCC(C(=O)Nc3ccc(NC(=O)c4ccccn4)cc3)C2)cc1 (stereo not drawn) | 56.2% (active) |
| Cc1ccc(-n2c(C)cc(/C=N\NC(=O)CC(=O)NC(C)C)c2C)cc1 | 97.9% (active) |
| COc1ccc(/C=C/C(=O)Nc2ccc(C34CC5CC(CC(O)(C5)C3)C4)cc2)cc1OC | 57.9% (active) |
| C=CCn1c(SCc2cccc(F)c2)nc2cc(C(=O)N3CCC(C(N)=O)CC3)ccc2c1=O | 43.9% (inactive) |
| COC(=O)c1sccc1NC(=O)c1cc(OC)c(OC)c(OC)c1 | 37.3% (inactive) |
| CC(C)(C)OC(=O)NCCCCCNC(=O)c1nc[nH]c1C(=O)NCc1ccccc1 | 37.2% (inactive) |
| COc1ccc(C(=O)Nc2ccccc2C(=O)N/N=C/c2ccc(O)c(OC)c2)cc1 | 45.9% (inactive) |
| COc1ccc(CC(=O)Nc2c(C(N)=O)oc3ccccc23)cc1 | 28.8% (inactive) |
| C/C(=N\Nc1ncc(Cl)cc1Cl)c1ccc(S(=O)(=O)NCc2ccco2)cc1 | 33% (inactive) |
| CC(C)Oc1cc(F)ccc1-c1cc(C(=O)Nc2ccc(F)cc2)[nH]n1 | 46.1% (inactive) |
| O=C(NCCN1CCOCC1)c1ccccc1N1C(=O)[C@@H]2Cc3c([nH]c4ccccc34)C(c3cccc(Cl)c3)N2C1=O (stereo partly drawn) | 39.5% (inactive) |
| COc1cc(/C=C2/C(=O)ON=C2C)ccc1OCc1ccccc1F | 61.3% (active) |
| CCc1ccc2c(c1)NC(=O)C2(C)Cc1ccc(OC(F)(F)F)cc1 (stereo not drawn) | 44.5% (inactive) |
| CCOC(=O)C1=C(NC(=S)NC(=O)c2ccccc2)c2ccccc2CC1(C)C | 42.7% (inactive) |
| Cc1cc(Br)ccc1NC(=O)c1cnc(N2CCN(c3ccccn3)CC2)c2ccccc12 | 55.2% (active) |

| Compound | inhibition |
| --- | --- |
| CCOc1cc(/C=N/NC(=O)c2cc(-c3ccccc3)nc3ccccc23)ccc1O | 44.9% (inactive) |
| COc1ccc(C(=O)Oc2ccc(-c3nnco3)cc2)cc1S(=O)(=O)N1CCOCC1 | 47.2% (inactive) |
| COc1cc(SC#N)ccc1N=Cc1c(C)[nH]n(-c2ccc(C)cc2)c1=O | 67.6% (active) |
| COC(=O)C1=C(C)N(Cc2ccc(F)cc2)C(=S)NC1c1cccc(Cl)c1 (stereo not drawn) | 36.5% (inactive) |
| CC(=O)c1ccccc1OCc1ccc(C(=O)c2ccccc2)cc1 | 56.3% (active) |
| COc1ccc(S(=O)(=O)N(CC(=O)NCc2ccco2)c2ccc(F)cc2)cc1 | 39.1% (inactive) |
| C[C@@H]1CN([C@@H](C)CO)S(=O)(=O)c2ccc(C#Cc3cccc(F)c3)cc2O[C@H]1CN(C)S(=O)(=O)c1cn(C)cn1 | 53% (active) |
| Cc1nc(N2CCN(c3ccccn3)CC2)c2c(C)c(C(=O)Nc3ccc(F)cc3)sc2n1 | 53% (active) |
| CCNS(=O)(=O)c1ccc(CCC(=O)N2CCN(c3cc(Cl)ccc3C)CC2)cc1 | 50.4% (active) |
| COc1cc(OC)cc(C(=O)OCC(=O)Nc2sccc2C(N)=O)c1 | 48.2% (inactive) |
| COc1ccc(N(CC(=O)N/N=C/c2cccs2)S(=O)(=O)c2ccc(OC)c(OC)c2)cc1 | 42.2% (inactive) |
| COc1ccc(C(=O)Nc2cccc(NC(=O)c3ccc(OC)cc3OC)n2)c(OC)c1 | 45.9% (inactive) |
| O=C(NCC1CCCO1)c1cc2c([nH]c3ccccc32)c(-c2ccc(F)cc2)n1 (stereo not drawn) | 46% (inactive) |
| COc1ccc(-c2cc(C(=O)N(C)CC(=O)Nc3ccccc3Cl)c3ccccc3n2)cc1OC | 52.2% (active) |
| CSc1nc(-c2ccccc2)nc(C(Cl)Cl)n1 | 36.6% (inactive) |
| CC/C(=N/Nc1ccccc1)c1cnnc(SC)n1 | 1.16% (inactive) |
| C[C@H](O)[C@@H]1C(=O)N2CCc3c([nH]c4c(-c5ccc6c(c5)OCO6)cccc34)[C@@H]2C[C@@H]1N(C)C(=O)c1ccco1 | 37.4% (inactive) |
| COC(=O)Cc1nnn2c1[C@H](C)[C@H](c1ccccc1[N+](=O)[O-])OCC2 | 30.1% (inactive) |
| CCOC(=O)C1C(c2ccc(OC)c(OC)c2)c2c([nH][nH]c2=O)CC1(C)O (stereo not drawn) | 38.7% (inactive) |
| O=C(CN1CCCSc2ccccc21)N1CCN(S(=O)(=O)c2cccc(F)c2)CC1 | 34.9% (inactive) |
| CCN=C1SC(CC(=O)Nc2ccc(C)cc2)C(=O)N1CC (stereo not drawn) | 59.2% (active) |

| Compound | inhibition |
| --- | --- |
| Cc1ccccc1NC(=O)Cc1nc(COC(=O)C(C)(C)Oc2ccc(Cl)cc2)cs1 | 58.9% (active) |
| O=c1[nH]c(CSc2ncc(-c3ccc(F)cc3)n2Cc2ccco2)nc2ccccc12 | 54% (active) |
| COC(=O)Cc1nnn2c1[C@H](C)[C@H](c1ccccc1Br)OCC2 | 65.9% (active) |
| CCC(=O)Oc1cccc(C(=O)Nc2ccc(-c3nnc(-c4ccco4)o3)cc2)c1 | 46.1% (inactive) |
| O=C(Oc1ccc(-c2nnco2)cc1)c1ccc(F)c(S(=O)(=O)N2CCOCC2)c1 | 61.4% (active) |
| COc1ccc(CN(C)C(=O)c2cc(-c3ccc(C)cc3C)nc3ccccc23)c(OC)c1OC | 53.7% (active) |
| O=C(CCc1ccccc1)Nc1cccc(-c2nnc(-c3ccco3)o2)c1 | 49.1% (active) |
| CC(=O)Nc1ccc(NC(=O)COC(=O)C2CCC(C(C)(C)C)CC2)cc1 (stereo not drawn) | 52.9% (active) |
| CCCCNc1c(-c2cccc(Sc3ccc(OC)cc3)c2)nc2ccccn12 | 61.9% (active) |
| Cc1ccc2cccc(OCCCOc3ccccc3CO)c2n1 | 26.4% (inactive) |
| Cc1cccc(NC(=O)c2nc[nH]c2C(=O)NCC(=O)OCc2ccccc2)c1 | 46% (inactive) |
| CC(=O)OCCN(CCCn1c(-c2ccncc2)nc2ccccc21)c1nc(-c2ccc(C)cc2)cs1 | 36.5% (inactive) |
| O=C(COC(=O)CCCSc1nc2ccccc2[nH]1)Nc1ccc(Oc2ccccc2)cc1 | 50.7% (active) |
| Cc1cccc(NC(=O)c2ccc(COc3ccccc3[N+](=O)[O-])o2)n1 | 35% (inactive) |
| O=C(NCCN1C(=O)S/C(=C\c2cccnc2)C1=O)c1ccc(S(=O)(=O)N2CCCC2)cc1 | 29.7% (inactive) |
| Cc1onc(-c2c(F)cccc2Cl)c1C(=O)Nc1cccc(S(=O)(=O)N2CCCCC2)c1 | 46% (inactive) |
| C=CCc1cc(S(=O)(=O)c2ccc(O)c(CC=C)c2)ccc1O | 26.4% (inactive) |
| O=S(=O)(c1cccs1)N1CCCc2nc(-c3ccc(Br)cc3)ccc21 | 36.2% (inactive) |
| Fc1ccc(/C=N/Nc2nc(-c3cccnc3)nc3ccccc23)cc1 | 41.7% (inactive) |
| Cc1nn(-c2ccccc2)c(C)c1NC(=O)COC(=O)c1cc(Cl)ccc1O | 56.2% (active) |
